# Laboratory results published in PubChem BioAssay.
# The source made the active and inactive calls. Unless noted, no rule for the calls is given here.
# What was measured:
# [1] = compounds binding Alexa647 anti-His antibody – biochemical, small-molecule microarray, 635 nm fluorescence, artefact control for SMM control protein annotation, primary screen (AID 1128); conditions: higher = more signal;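 also: score merges feature fluorescence with signal-to-noise for each printed compound spot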
# [2] = system: Human papillomavirus type 1a E7 protein (residues 1-88); assay: HPV1a E7 small-molecule binders, primary screen, biochemical, small-molecule microarray, residues 1-88, 635 nm (AID 1129); conditions: small-molecule microarray binding, fluorescence 635 nm; higher = more signal
# [3] = target: Focal adhesion kinase 1 (Homo sapiens) (UniProt Q05397); assay: PTK2 protein binding on printed compound slides – biochemical, small-molecule microarray, 635/667 nm fluorescence, BSA, DTT, primary screen (AID 1130); conditions: 635 nm fluorescence, higher = more signal;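 also: composite of spot emission at 667 nm and signal to noise over triplicate slides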
# [4] = system: Fibrinogen (Alexa647-labelled); assay: Alexa647-fibrinogen binding to printed small molecules – biochemical, small-molecule microarray, 635/667 nm fluorescence, artefact control for SMM control-protein annotation, profiling panel (AID 1131); conditions: fibrinogen-A647 binding fluorescence, higher = more signal;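 also: z-score merges 667 nm fluorescence with per-spot signal-to-noise over triplicate slides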
# [5] = target: Follistatin (Homo sapiens) (UniProt P19883); assay: FST protein binding to printed compounds – biochemical, small-molecule microarray, 635/667 nm fluorescence, primary screen (AID 1132); conditions: 635 nm fluorescence, higher = more signal
# [6] = target: Fibroblast growth factor 2 (Homo sapiens) (UniProt P09038); assay: basic fibroblast growth factor binding to printed compounds – biochemical, small-molecule microarray, 635/667 nm fluorescence, primary screen (AID 1133); conditions: FGF2, fluorescence 635/667, higher = more signal
# [7] = JC-1 mitochondrial potential readout, lung cancer cells – cell-based, A549, JC-1 fluorescence, basal, 24 h, 100 nL, profiling panel (AID 1138); conditions: higher = more signal;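 also: A549 lung adenocarcinoma cells under basal conditions with no added stimulus; test concentration not given here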
# Lefty1 = Lefty1 protein binding to printed compounds – biochemical, small-molecule microarray, 635/667 nm fluorescence, primary screen (AID 1139); conditions: fluorescence 635/667, higher = more signal
# [8] = system: wheat germ agglutinin (Triticum aestivum), Alexa647-labelled; assay: Alexa647-WGA lectin binding to printed small molecules – biochemical, small-molecule microarray, 635/667 nm fluorescence, artefact control for SMM control-protein annotation, profiling panel (AID 1140); conditions: WGA-A647 binding, 635 nm fluorescence, higher = more signal;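 also: score merges 667 nm feature emission with signal to noise over triplicate slides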
# [9] = target: Luciferin 4-monooxygenase (Photinus pyralis) (UniProt P08659); assay: inhibition of purified Photinus pyralis luciferase – biochemical, luminescence, purified enzyme, 2006 set, primary screen (AID 1141); conditions: purified firefly luciferase, SteadyGlo luminescence, 30 min; higher = more signal, called active from +8 up or from −8 down;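 also: cell-free assay with purified firefly luciferase at 100 ng per well in PBS; test concentration not given here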
# [10] = system: Wnt5a (protein binding on small-molecule microarray); assay: small molecules binding Wnt5a protein – biophysical, small-molecule microarray, 635/667 nm fluorescence, primary screen (AID 1142); conditions: 635 nm fluorescence, higher = more signal;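 also: fluorescence read at 667 nm with signal to noise per printed feature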
# [11] = ATP-based viability of Huh7 replicon cells – cell-based, CellTiter-Glo luminescence, basal, 48 h, cytotoxicity control for HCV replication inhibitor project, primary screen (AID 1143); conditions: higher = more signal, called active from +8 up or from −8 down;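 also: Huh7 hepatoma cells carrying a hepatitis C replication reporter with no stimulus; test concentration not given here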
# [12] = Pseudomonas biofilm growth suppression – PAO1 strain, BacTiter-Glo luminescence, LB-PBS, primary screen (AID 1144); conditions: P. aeruginosa PAO1 biofilm, 12 h, higher = more signal
# [13] = basal CRE-LacZ reporter activity in PC12 – cell-based, unstimulated, primary screen (AID 1145); conditions: no forskolin, luminescence, 4.5 h, higher = more signal, called active from +8 up or from −8 down
# [14] = forskolin-driven CRE-LacZ activity in PC12 – cell-based, CRE-LacZ reporter, forskolin-stimulated, primary screen (AID 1146); conditions: luminescence, 4.5 h, higher = more signal, called active from +8 up or from −8 down;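 also: PC12 cells with 6xCRE LacZ reporter stimulated by forskolin 10 µM; beta-galactosidase reporter signal reflecting CREB driven transcription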
# [15] = target: Streptavidin (Streptomyces avidinii) (UniProt P22629); assay: compounds binding control protein streptavidin – biophysical, small-molecule microarray, 635/667 nm fluorescence, artefact control for SMM compound annotation, primary screen (AID 1147); conditions: higher = more signal;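 also: signal reflects streptavidin binding to arrayed compounds as a control protein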
# [16] = probe aInhba binding on compound microarray – biochemical, small-molecule microarray, 635/667 nm fluorescence, primary screen (AID 1148); conditions: higher = more signal;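 also: score merges 667nm spot fluorescence with signal-to-noise for antibody binding to printed compounds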
# Torsin-1A (Homo sapiens) [17] = target: Torsin-1A (Homo sapiens) (UniProt O14656); assay: TOR1A wild-type binding on microarray – cell lysate, small-molecule microarray, lysate, 635/667 nm, primary screen (AID 1149); conditions: COS7 hTOR1A-WT lysate, 635 nm fluorescence, higher = more signal
# Torsin-1A (Homo sapiens) [18] = target: Torsin-1A (Homo sapiens) (UniProt O14656); assay: torsin A mutant lysate binding on microarrays – cell lysate, small-molecule microarray, COS7 lysate, 635/667 nm fluorescence, primary screen (AID 1150); conditions: COS7 hTOR1A mutant lysate, 635 nm fluorescence, higher = more signal;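 also: score pools 667 nm emission and signal to noise measuring lysate protein binding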
# [19] = system: Sonic hedgehog protein (Shh); assay: Sonic hedgehog microarray binding compounds – biochemical, small-molecule microarray, 635/667 nm fluorescence, primary screen (AID 1151); conditions: 635 nm fluorescence, higher = more signal;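 also: Shh protein binding to compounds spotted on small-molecule microarray slides; score combines spot fluorescence intensity with signal-to-noise across triplicate slides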
# Sequence of Luciferin 4-monooxygenase (Photinus pyralis) (P08659 whole entry, looked up): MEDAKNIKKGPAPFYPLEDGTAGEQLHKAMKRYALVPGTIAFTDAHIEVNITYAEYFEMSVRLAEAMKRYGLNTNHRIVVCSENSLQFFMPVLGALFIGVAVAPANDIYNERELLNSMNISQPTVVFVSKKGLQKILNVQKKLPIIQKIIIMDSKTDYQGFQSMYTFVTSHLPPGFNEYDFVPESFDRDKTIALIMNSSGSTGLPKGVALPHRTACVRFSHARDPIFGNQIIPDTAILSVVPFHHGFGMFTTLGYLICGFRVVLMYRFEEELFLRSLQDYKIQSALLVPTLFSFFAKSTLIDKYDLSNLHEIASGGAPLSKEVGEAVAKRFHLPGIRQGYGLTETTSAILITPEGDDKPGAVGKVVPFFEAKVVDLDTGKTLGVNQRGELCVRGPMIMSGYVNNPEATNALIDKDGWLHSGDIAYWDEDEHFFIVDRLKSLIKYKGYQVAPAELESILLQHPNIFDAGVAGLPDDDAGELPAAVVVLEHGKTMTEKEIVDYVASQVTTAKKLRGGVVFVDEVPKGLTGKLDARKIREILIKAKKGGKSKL
# Sequence of Torsin-1A (Homo sapiens) (O14656 whole entry, looked up): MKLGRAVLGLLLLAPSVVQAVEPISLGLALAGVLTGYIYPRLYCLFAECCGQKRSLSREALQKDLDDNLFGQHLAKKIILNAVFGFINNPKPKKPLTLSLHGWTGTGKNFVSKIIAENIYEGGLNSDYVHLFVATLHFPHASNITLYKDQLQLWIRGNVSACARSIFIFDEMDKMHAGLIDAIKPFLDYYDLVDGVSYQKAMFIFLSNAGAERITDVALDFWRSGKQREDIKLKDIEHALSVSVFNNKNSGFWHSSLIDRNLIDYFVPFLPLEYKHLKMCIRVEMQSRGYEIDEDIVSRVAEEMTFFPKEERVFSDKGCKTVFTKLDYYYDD
# Sequence of Streptavidin (Streptomyces avidinii) (P22629 whole entry, looked up): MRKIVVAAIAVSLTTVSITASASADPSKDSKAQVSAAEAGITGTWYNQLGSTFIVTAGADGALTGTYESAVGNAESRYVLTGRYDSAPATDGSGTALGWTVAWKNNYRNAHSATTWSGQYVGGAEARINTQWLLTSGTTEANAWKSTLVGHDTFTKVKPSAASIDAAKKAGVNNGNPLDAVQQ
# Sequence of Fibroblast growth factor 2 (Homo sapiens) (P09038 whole entry, looked up): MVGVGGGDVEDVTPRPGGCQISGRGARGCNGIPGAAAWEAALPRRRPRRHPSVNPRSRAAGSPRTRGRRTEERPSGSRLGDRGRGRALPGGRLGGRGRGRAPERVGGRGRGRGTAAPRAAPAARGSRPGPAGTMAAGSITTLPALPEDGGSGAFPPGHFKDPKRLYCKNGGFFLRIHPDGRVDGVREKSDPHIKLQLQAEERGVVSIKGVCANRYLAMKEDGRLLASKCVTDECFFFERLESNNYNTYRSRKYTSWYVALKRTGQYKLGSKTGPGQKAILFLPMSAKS
# Sequence of Follistatin (Homo sapiens) (P19883 whole entry, looked up): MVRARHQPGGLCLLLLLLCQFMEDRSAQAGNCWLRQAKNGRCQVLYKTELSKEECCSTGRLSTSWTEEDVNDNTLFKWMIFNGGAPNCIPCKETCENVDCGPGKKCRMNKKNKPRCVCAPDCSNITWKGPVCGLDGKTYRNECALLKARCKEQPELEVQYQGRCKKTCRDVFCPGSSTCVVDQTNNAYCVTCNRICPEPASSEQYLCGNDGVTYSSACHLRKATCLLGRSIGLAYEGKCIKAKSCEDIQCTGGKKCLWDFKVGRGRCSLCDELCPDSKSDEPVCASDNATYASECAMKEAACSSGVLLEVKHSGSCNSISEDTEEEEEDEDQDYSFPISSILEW
# Sequence of Focal adhesion kinase 1 (Homo sapiens) (Q05397 whole entry, looked up): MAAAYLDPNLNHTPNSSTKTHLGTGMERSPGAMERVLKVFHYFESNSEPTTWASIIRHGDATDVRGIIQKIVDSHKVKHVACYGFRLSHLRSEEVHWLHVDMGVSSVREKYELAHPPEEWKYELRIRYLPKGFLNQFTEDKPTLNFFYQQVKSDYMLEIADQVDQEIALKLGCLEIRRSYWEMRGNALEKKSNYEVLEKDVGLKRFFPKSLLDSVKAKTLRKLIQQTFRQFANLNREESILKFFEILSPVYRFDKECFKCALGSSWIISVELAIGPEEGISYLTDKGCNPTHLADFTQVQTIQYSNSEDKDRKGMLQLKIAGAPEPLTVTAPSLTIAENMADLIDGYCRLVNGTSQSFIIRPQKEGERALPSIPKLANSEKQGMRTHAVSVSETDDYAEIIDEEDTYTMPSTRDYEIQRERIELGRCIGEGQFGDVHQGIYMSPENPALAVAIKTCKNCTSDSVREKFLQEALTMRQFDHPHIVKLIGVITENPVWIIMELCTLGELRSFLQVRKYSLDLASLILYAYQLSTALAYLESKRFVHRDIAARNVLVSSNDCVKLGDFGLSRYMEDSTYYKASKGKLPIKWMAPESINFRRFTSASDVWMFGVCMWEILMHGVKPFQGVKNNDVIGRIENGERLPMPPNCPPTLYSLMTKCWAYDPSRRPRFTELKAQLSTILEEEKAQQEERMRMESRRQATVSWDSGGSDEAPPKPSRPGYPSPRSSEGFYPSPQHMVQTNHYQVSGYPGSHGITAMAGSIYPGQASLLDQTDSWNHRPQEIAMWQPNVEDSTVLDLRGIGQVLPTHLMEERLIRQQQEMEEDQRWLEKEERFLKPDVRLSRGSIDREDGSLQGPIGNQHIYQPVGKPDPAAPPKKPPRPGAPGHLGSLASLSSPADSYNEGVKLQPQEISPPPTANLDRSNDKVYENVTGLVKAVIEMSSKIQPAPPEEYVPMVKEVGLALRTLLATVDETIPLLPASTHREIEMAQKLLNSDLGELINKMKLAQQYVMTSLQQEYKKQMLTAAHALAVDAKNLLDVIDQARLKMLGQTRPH
Structure (SMILES),composite z-score [1],composite z-score [2],composite z-score [3],composite z-score [4],composite z-score [5],composite z-score [6],z-score [7],composite z-score (Lefty1),composite z-score [8],z-score [9],composite z-score [10],z-score [11],z-score [12],z-score [13],z-score [14],composite z-score [15],composite z-score [16],composite z-score (Torsin-1A (Homo sapiens) [17]),composite z-score (Torsin-1A (Homo sapiens) [18]),composite z-score [19]
COc1ccc([Si](C)(C)[C@@H]2[C@@H](CC(=O)N3CCC[C@H]3CO)O[C@]3(C(=O)N(c4ccccc4)c4ccccc43)[C@H]2C)cc1,0.806,1.22,0.472,0.94,1.1,0.642,-0.228,1.01,0.2,0.659 (inactive),0.155,-4.58 (inactive),0.439 (inactive),-0.0815 (inactive),0.334 (inactive),0.578,0.0047,0.491,0.466,1.53
CCC(CC)C(O)C1C=CC2C(=O)NC(=O)C2N1Nc1ccccn1 (stereo not given),0.823,-0.0365,0.268,-0.206,0.872,0.0277,0.693,-0.0021,0.0789,-0.0791 (inactive),-0.108,1.06 (inactive),-0.515 (inactive),0.246 (inactive),0.783 (inactive),-0.12,-0.016,0.147,0.317,0.186
COC(=O)[C@@]1(Cc2ccc(F)cc2)[C@H]2c3cc(C(=O)N(C)C)n(Cc4ccc(Cl)c(C(F)(F)F)c4)c3C[C@H]2CN1C(=O)c1ccccc1,2.56,1.22,1.14,1.01,0.909,-0.542,1.98,-0.764,1.4,1.04 (inactive),0.156,-2.95 (inactive),0.44 (inactive),1.34 (inactive),0.778 (inactive),2.37,0.588,0.146,0.751,-0.823
CC(C)NC(=O)[C@@H]1c2ccccc2C(=O)N(C2Cc3ccccc3C2)[C@H]1c1ccc(CO)cc1,1.51,1.04,0.0815,0.445,0.351,0.162,2.54,-0.0727,0.664,0.668 (inactive),-0.0402,-1.09 (inactive),-0.737 (inactive),0.441 (inactive),-1.35 (inactive),0.251,-0.128,-0.232,0.474,0.231
CCOC(=O)C[C@H]1[C@H](OC(=O)c2ccccc2-c2ccccc2)[C@@H](NC(=O)CC(C)C)c2cc(OCCCO)ccc2N1C(=O)Cc1ccc(OC)cc1,-0.272,0.149,-0.0432,0.522,-0.247,0.268,1.15,0.108,0.288,-0.0339 (inactive),-0.0051,-0.386 (inactive),0.393 (inactive),6.91 (inactive),0.0967 (inactive),0.0802,-0.179,0.0776,0.199,0.222
COc1ccc(CCNC(=O)[C@@H]2c3ccccc3C(=O)N(Cc3ccccc3Cl)[C@H]2c2ccc(CO)cc2)cc1,0.218,1.14,0.224,0.435,0.495,0.187,2.4,-0.0833,0.261,-0.745 (inactive),0.177,-0.124 (inactive),0.603 (inactive),0.701 (inactive),-0.977 (inactive),-0.001,-0.0645,0.25,0.0327,-0.214
